Screens as filed in PubChem.
Most compounds without a hit are left out; they make up all but 2.5% or so of the library.
rCAG RNA binder: r(CAG) repeat RNA binding | actives 1.3% (n = 370,000) | TO-PRO-1 dye displacement fluorescence | inhibition, % at 3 µM;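 active means inhibition above the plate cutoff, the mean of all test compounds on that plate plus 3 SD, cut at about 35% in these data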;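 further: higher means more dye released from RNA so lower well fluorescence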
PG9 binder: small molecules binding HIV-1 gp120 antibody PG9. TR-FRET gp120-PG9 antibody binding. inhibition, % at 6.7 µM. actives 0.43% (n = 360,000). AID 624416; in the data active means inhibition above about 8.5%
Granule exo inh: lytic granule exocytosis inhibition. TALL-104 LAMP-1 surface exposure, flow cytometry; cells stimulated with thapsigargin and PMA. inhibition, % at 10 µM. actives 0.66% (n = 360,000). AID 651702;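 active means inhibition above about 55%, limit read from the data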
ABCB6 inh 2: blocks the human ABCB6 transporter | actives 0.19% (n = 360,000) | K562-ABCB6 porphyrin accumulation, flow cytometry, 1 h; stronger effect = lower value | fluorescence ratio to DMSO, % at 10 µM | AID 602162;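 active means fluorescence ratio to DMSO below 75%, the collection mean minus 3 SD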;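 further: signal is porphyrin accumulated inside mitochondria; lower ratio means ABCB6 inhibition with less porphyrin fluorescence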
Target sequence (Q9NP58 whole entry, looked up): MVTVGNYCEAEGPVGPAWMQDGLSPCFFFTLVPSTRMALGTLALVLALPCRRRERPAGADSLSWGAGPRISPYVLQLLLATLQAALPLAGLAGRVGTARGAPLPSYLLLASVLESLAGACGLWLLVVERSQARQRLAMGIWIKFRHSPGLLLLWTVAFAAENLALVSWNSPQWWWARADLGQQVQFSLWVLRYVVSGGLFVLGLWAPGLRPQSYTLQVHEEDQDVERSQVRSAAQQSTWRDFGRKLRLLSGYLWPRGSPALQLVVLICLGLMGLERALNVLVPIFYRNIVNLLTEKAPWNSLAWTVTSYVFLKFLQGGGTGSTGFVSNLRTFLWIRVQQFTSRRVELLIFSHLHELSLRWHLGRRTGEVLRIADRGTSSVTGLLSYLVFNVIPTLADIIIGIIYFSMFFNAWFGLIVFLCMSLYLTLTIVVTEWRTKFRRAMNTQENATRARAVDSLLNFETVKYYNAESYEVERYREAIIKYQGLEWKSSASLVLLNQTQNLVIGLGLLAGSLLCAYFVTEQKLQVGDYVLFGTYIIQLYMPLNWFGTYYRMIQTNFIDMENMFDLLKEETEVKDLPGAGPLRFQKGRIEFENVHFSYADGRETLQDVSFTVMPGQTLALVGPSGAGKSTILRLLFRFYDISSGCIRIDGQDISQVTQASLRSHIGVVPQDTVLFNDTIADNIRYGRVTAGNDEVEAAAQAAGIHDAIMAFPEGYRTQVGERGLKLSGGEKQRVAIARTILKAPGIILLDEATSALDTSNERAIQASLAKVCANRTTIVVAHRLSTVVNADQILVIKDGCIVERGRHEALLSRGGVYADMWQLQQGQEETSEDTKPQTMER
PG9 binder conf: PG9 antibody binding, confirmed. shares compounds with PG9 binder. TR-FRET PG9 antibody binding, biochemical. actives 90% (n = 1,500). inhibition, % at 6.7 µM; in the data active means inhibition above about 9%
PGV04 Ab binding: PGV04 control antibody binding, counter-screen | TR-FRET PGV04 antibody-gp120 binding, biochemical | shares compounds with PG9 binder | actives 95% (n = 1,500) | inhibition, % at 6.7 µM; in the data active means inhibition above about 9.5%
PG9 bind DR: small molecules binding HIV-1 gp120 antibody PG9. AID 651848. TR-FRET PG9 antibody-gp120 binding inhibition. shares compounds with PG9 binder. IC50, µM. 95 tested, under 10 active; in the data active means IC50 below about 10 µM
PGV04 binding DR: PGV04 binding, dose response counter-screen | TR-FRET binding to control antibody PGV04 | actives 20% (n = 95) | AID 651937 | shares compounds with PG9 binder | IC50, µM
PG126 DR counter: PG126 binding, dose response counter-screen; shares compounds with PG9 binder; TR-FRET binding to antibody PG126, counterscreen; IC50, µM; actives 20% (n = 95); AID 651939
Hits are given with their value; n = inactive; x = not tested or not shown. Unless noted, no stated cut-off is given here; in the data, active means IC50 below about 9 µM; inactive means the rest.

SMILES	rCAG RNA binder	PG9 binder	Granule exo inh	ABCB6 inh 2	PG9 binder conf	PGV04 Ab binding	others
O=C(Nc1ccccc1)c1ccc(-c2ccc(F)cc2)s1	n	19	n	n	20	28
CC(=O)OCC1OC(OC2C[C@]3(C)C(CC(O)C4C([C@](C)(CCC=C(C)C)OC5OC(CO)C(O)C(O)C5O)CC[C@]43C)[C@@]3(C)CCC(O)C(C)(C)C23)C(O[C@@H]2OC(C)C(O)C(O)C2O)C(O)C1O (some centres not stated)	x	x	n	n	x	x
CCc1nnc(NS(=O)(=O)c2ccc(NC(=O)/C=C/C(=O)O)cc2)s1	n	n	n	n	x	x
O=C(c1ccncc1)N1CC[C@H]2[C@H](CCCN2Cc2ccccc2)C1	n	x	x	x	x	x
COc1ccc(-n2c(=S)[nH]c3c(oc4ccccc43)c2=O)cc1	n	26	n	n	13	12	PG9 bind DR=n;PGV04 binding DR=n;PG126 DR counter=n
COc1ccc(-c2nc(SCc3ccc(C#N)cc3)[nH]c(=O)c2C#N)cc1	n	n	n	n	x	x
CC1OC2CC(=O)OC2C2=C1C(=O)c1c(O)cccc1C2=O (configuration not stated)	n	15	86	n	14	17
CCc1nc2ccc(C(=O)NCCOc3ccc(OC)cc3)cn2c1N(C)Cc1nccn1C	n	n	n	n	x	x
COc1ccccc1Cn1c(=S)[nH]c2ccc(F)cc2c1=O	n	32.4	n	n	18.4	17.1	PG9 bind DR=n;PGV04 binding DR=n;PG126 DR counter=n
O=C(Nc1nc2ccccc2c(=O)s1)c1ccc(F)cc1Cl	n	71	n	n	60	77
Cc1cccc(C)c1NC(=O)Cn1nc(-c2ccc(Cl)s2)ccc1=O	n	11	n	n	n	n
COc1ccc(OC)c(NC(=O)c2[nH]c(C)c(C(C)=O)c2C)c1	n	n	n	n	x	x
COc1cc(NC(=O)CSc2nc(C)cc(=O)[nH]2)cc(OC)c1	n	x	x	x	x	x
Cc1ccc2[nH]c3c(=S)nc[nH]c3c2c1	n	72.4	n	n	44.4	20.7	PG9 bind DR=n;PGV04 binding DR=n;PG126 DR counter=n
CCOc1ncccc1C(=O)Nc1ccc(Cl)c(S(=O)(=O)N2CCCC2)c1	n	11	n	n	n	10
O=C(CNS(=O)(=O)c1c(F)cccc1F)NC1CCCc2ccccc21 (configuration not stated)	n	n	n	n	x	x
Cc1noc(NS(=O)(=O)c2ccc(N/C=C/C(=O)c3ccc(F)cc3)cc2)c1C	n	n	n	n	x	x
CCOC1=C2[C@@H](CN(S(=O)(=O)c3ccc(C)cc3)[C@H]2c2cccs2)[C@H]2C(=O)N(c3ccccc3)C(=O)[C@H]2C1	n	n	n	n	x	x
S=c1nc(Cc2ccccc2)[nH]c2ccccc12	n	25	n	n	16	13	PG9 bind DR=n;PGV04 binding DR=n;PG126 DR counter=n
COc1ccc(-c2nnc(SCc3nc4ccccc4c(=O)[nH]3)o2)cc1	n	8.9	n	n	12	14
O=C(Nc1nc(=O)c2ccccc2s1)c1ccc(F)cc1	n	42	n	n	66	78
CCN(CC)c1ccc(/C=N\NC(=O)c2cccc3cc[nH]c23)cc1	n	n	n	n	x	x
CCn1c2c(c3cc(Br)ccc31)CCC/C2=N\O	n	16	n	n	20	32
COc1ccc(-c2csc(NC(=O)c3ccc(N4C(=O)CCC4=O)cc3)n2)cc1	n	29	n	n	28	50
CCCCOc1cccc(C2/C(=C(\O)c3ccc4c(c3)OCCO4)C(=O)C(=O)N2CCN2CCOCC2)c1 (configuration not stated)	n	10	n	n	18	31
O=C1CC(NC(=O)C(F)(F)F)=NN1c1ccccc1	n	n	n	n	x	x
Nn1c(=S)[nH]c2sc3c(c2c1=O)CCCC3	n	9.7	n	n	10	9.4	PG9 bind DR=n;PGV04 binding DR=n;PG126 DR counter=n
N#C/C(=C\c1ccc(-c2ccc([N+](=O)[O-])cc2)o1)C(=O)Nc1nc(-c2cccs2)cs1	n	n	n	n	x	x
